Screening results (PubChem)
HT1080 IDH1KD tx = qHTS for induction of synthetic lethality in tumor cells producing 2HG: qHTS for the HT-1080-IDH1KD cell line. HT-1080 IDH1 knockdown viability, ATP luminescence, 48 h. Potency, µM (doses to about 46.1 µM), without a hit: top-dose activity, negative = toxicity, hits mostly cytotoxic. 360,000 compounds, 2% hits. AID 686971, 2013;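 also: 0% = DMSO wells and -100% = cell-free medium wells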
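Using the IDH1-knockdown HT-1080 line run in the same batch and compound series as the NT line, viability after 48 h at 37 °C was determined by CellTiter-Glo luminescence and expressed as % activity.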
MCF10A rereplic = A quantitative high throughput screen for small molecules that induce DNA re-replication in MCF 10a normal breast cells; 350,000 compounds, 2.9% hits; Potency, µM (series often up to 46.1 µM), for inactives: at the highest dose activity, positive = re-replication, usual class: activators; MCF 10A DNA re-replication, Hoechst nuclear intensity, 48 h; also: % of control where 0% means no effect; nearly all actives have a fitted effect of over 50% in size
KB-V1 cytotox = qHTS assay for MDR1-selective chemotherapeutics: Primary screen using the drug-selected MDR subline cells KB-V1; KB-V1 MDR cells viability, CellTiter-Glo, 72 h; Potency, µM (doses to about 46.1 µM), usual class: cytotoxic; 400,000 compounds, 3.4% hits; AID 1347076, 2019; also: % is scaled to controls: 0 for no effect and ±100 for the full control effect; nearly all actives have a fitted effect of over 60% in size
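KB-V1 MDR subline cells in DMEM (phenol-red free, 10% FBS) exposed to compounds in qHTS concentration series for 72 h at 37 degrees C. Viability read by CellTiter-Glo luminescence; concentration-effect curves fitted after normalization and correction.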
HT1080NT lethal = qHTS for induction of synthetic lethality in tumor cells producing 2HG: qHTS for the HT-1080-NT fibrosarcoma cell line; HT-1080-NT fibrosarcoma viability, CellTiter-Glo ATP luminescence, 48 h; Potency, µM (highest dose often 46.1 µM), inactives show at the top dose activity, negative = less viability, usual class: cytotoxic; 360,000 compounds, 1.6% hits;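 also: NT is the 2HG producing partner of a matched IDH1 knockdown line; 0% = DMSO-treated cells and -100% = media-only wells without cells; nearly all actives have a fitted effect of over 55% in size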
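Luminescent CellTiter-Glo readout after 48 hours of compound exposure at 37 degrees C defined viability of HT-1080-NT cells. Activity was normalized to DMSO wells and cell-free media wells; concentration-response curves were fitted and assigned curve classes.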
SW480 rereplic = A quantitative high throughput screen for small molecules that induce DNA re-replication in SW480 colon adenocarcinoma cells. SW480 DNA re-replication, Hoechst DNA content imaging, 48 h. Potency, µM (top dose mostly 46.1 µM), without a hit: at the top dose re-replication activation, usual class: activators. 340,000 compounds, 1.8% hits. AID 624297, 2012; also: % of control where 0% means no effect; nearly all actives have a fitted effect of over 55% in size
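250 cells/well; 23 nL cpd via pin tool; 48 hr, 37 C, 5% CO2; Hoechst 40 min; imager read of total nuclear intensity, ex 405/em 500-530 nm.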
KB-3-1 tox = qHTS assay for MDR1-selective chemotherapeutics: Primary screen using the parental adenocarcinoma cell KB-3-1; KB-3-1 viability, CellTiter-Glo ATP luminescence, 72 h; Potency, µM (highest dose often 46.1 µM), most hits filed as cytotoxic; 400,000 compounds, 1.4% hits; AID 1347075, 2019; also: % is scaled to controls: 0 for no effect and ±100 for the full control effect; nearly all actives have a fitted effect of over 60% in size
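Cytotoxicity in the drug-sensitive parental line KB-3-1 was scored as loss of CellTiter-Glo luminescence following 72 h incubation with compound. Values come from curve fitting of normalized concentration-response data.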
Numbers without * were called inactive; ! = not confirmed by another sample; [ ] = remark or other dose. Shown are actives, neighbours in structure and some others; about 7.9% of the full set was active somewhere. Calls follow the shape of the dose curve; as a rule, active = well fitted curve in the direction sought with a large enough effect; inconclusive = small, poorly fitted or top-dose-only effect, or another doubt; inactive = no such curve, though single readings can be large; an effect the other way counts as inactive or inconclusive. Potency is read from the fitted curve at half-maximal effect.

Screening O=C(/C=C/c1ccccc1)c1ccc2c(c1)OCCCCO2 returned HT1080 IDH1KD tx 12%, MCF10A rereplic inconclusive, KB-V1 cytotox inactive, HT1080NT lethal 5%, SW480 rereplic inconclusive and KB-3-1 tox inactive.
`COc1ccc(C(=O)Nc2ncnc3nc[nH]c23)cc1` gave KB-V1 cytotox inactive and KB-3-1 tox inactive.
COc1ccc(CNC(=O)c2ccc(NC(=O)N3CCCCc4ccccc43)cc2)cc1 was read as KB-V1 cytotox inactive and KB-3-1 tox inactive.
For COc1ccc(Br)cc1C(=O)N/N=C/c1cccnc1 the results were HT1080 IDH1KD tx 8%, MCF10A rereplic -2%, KB-V1 cytotox inactive, HT1080NT lethal 19%, SW480 rereplic -5% and KB-3-1 tox inactive.
`COC(=O)c1ccc2c(=O)n(-c3ccccc3F)c(=S)[nH]c2c1` gave HT1080 IDH1KD tx -1%, MCF10A rereplic 5%, KB-V1 cytotox 18µM*, HT1080NT lethal 0%, SW480 rereplic -2% and KB-3-1 tox inconclusive.
For Cc1nc2c3ccccc3n(Cc3ccccc3F)c2s1 the results were HT1080 IDH1KD tx -23%, MCF10A rereplic 15µM*, KB-V1 cytotox inconclusive, HT1080NT lethal -19%, SW480 rereplic 17% and KB-3-1 tox inactive.
Screening C=CCOC(=O)C1=C(C)NC(C)=C(C(=O)OCC=C)C1/C=C/c1ccccc1 returned HT1080 IDH1KD tx 18µM*, MCF10A rereplic 166%, KB-V1 cytotox inconclusive, HT1080NT lethal inconclusive, SW480 rereplic inconclusive and KB-3-1 tox inconclusive.
For O=C(O)CCN1C(=O)C2C3C=CC(C3)C2C1=O (stereo unspecified) the results were HT1080 IDH1KD tx 3%, MCF10A rereplic inconclusive, KB-V1 cytotox inactive, HT1080NT lethal 3%, SW480 rereplic 0% and KB-3-1 tox inactive.
For O=C(O)C1CCN(S(=O)(=O)c2ccc(N3CCCC3C(=O)O)c([N+](=O)[O-])c2)CC1 (stereo unspecified) the results were HT1080 IDH1KD tx 14%, MCF10A rereplic 1%, KB-V1 cytotox inactive, HT1080NT lethal -3%, SW480 rereplic -5% and KB-3-1 tox inactive.
Oc1ccc(C[C@H]2CNC(=S)N2CC2CCCN2C[C@H](Cc2ccc(O)cc2)N2C[C@H](Cc3ccccc3)N(CCc3ccccc3)C2=S)cc1 (stereo partly specified) was read as HT1080 IDH1KD tx -3%, MCF10A rereplic 19%, KB-V1 cytotox inactive, HT1080NT lethal -6%, SW480 rereplic inconclusive and KB-3-1 tox 23µM*.
COC(=O)c1cc(C(=O)N2CCN(C(=O)c3ccco3)CC2)cc([N+](=O)[O-])c1 was read as HT1080 IDH1KD tx -4%, MCF10A rereplic 2%, KB-V1 cytotox inactive, HT1080NT lethal -5%, SW480 rereplic 2% and KB-3-1 tox inactive.
`C[n+]1ccc(C(=O)Nc2ccccc2Cl)cc1` gave HT1080 IDH1KD tx 9%, MCF10A rereplic -3%, KB-V1 cytotox inactive, HT1080NT lethal 5%, SW480 rereplic -8% and KB-3-1 tox inactive.
For Cc1ccc2oc(-c3cccc(NC(=S)NC(=O)c4cccs4)c3)nc2c1 the results were HT1080 IDH1KD tx 15%, MCF10A rereplic 2%, KB-V1 cytotox inactive, HT1080NT lethal 13%, SW480 rereplic -5% and KB-3-1 tox inactive.
Screening O=C(NCC(c1ccco1)N1CCc2ccccc21)C(=O)Nc1ccccc1F (stereo unspecified) returned HT1080 IDH1KD tx -18%, MCF10A rereplic inconclusive, KB-V1 cytotox 16µM*, HT1080NT lethal -3%, SW480 rereplic inconclusive and KB-3-1 tox 15µM*.
Screening Cc1ccc(NC(=O)N2C3CCCC2CC(NC(=O)C(C)(C)C)C3)cc1 (stereo unspecified) returned HT1080 IDH1KD tx 0%, MCF10A rereplic -13%, KB-V1 cytotox inactive, HT1080NT lethal 2%, SW480 rereplic 0% and KB-3-1 tox inactive.
Nc1ccc2c(c1)Oc1ccccc1C=C2 was read as HT1080 IDH1KD tx 3%, MCF10A rereplic 3%, KB-V1 cytotox inactive, HT1080NT lethal -6%, SW480 rereplic -6% and KB-3-1 tox inactive.
`COc1ccc(N(C)S(=O)(=O)c2cccc(C(=O)Nc3ccc(N4CCOCC4)cc3)c2)cc1` gave HT1080 IDH1KD tx -27%, MCF10A rereplic 16%, KB-V1 cytotox 15µM*, HT1080NT lethal -8%, SW480 rereplic inconclusive and KB-3-1 tox inconclusive.
For N#Cc1ccccc1OCCN1C(=O)c2ccccc2C1=O the results were HT1080 IDH1KD tx -6%, MCF10A rereplic 12µM*, KB-V1 cytotox inactive, HT1080NT lethal 19%, SW480 rereplic -10% and KB-3-1 tox inactive.
For COC(CN(C(=O)CCl)C(C(=O)NC1CCCCC1)c1ccccc1C)OC (stereo unspecified) the results were HT1080 IDH1KD tx inconclusive, MCF10A rereplic inconclusive, KB-V1 cytotox inconclusive, HT1080NT lethal 18µM*, SW480 rereplic inconclusive and KB-3-1 tox inconclusive.
For CC(C)(C)[C@H](N)C(=O)N[C@H]1CCC2C3CC=C4C[C@@H](O)CC[C@]4(C)C3CC[C@@]21C (stereo partly specified) the results were HT1080 IDH1KD tx inconclusive, MCF10A rereplic 16µM*, KB-V1 cytotox inconclusive, HT1080NT lethal inconclusive, SW480 rereplic 4.6µM* and KB-3-1 tox inconclusive.
For CSc1ccc(/C=N/N2CCN(Cc3ccc(C)cc3C)CC2)cc1 the results were HT1080 IDH1KD tx -1%, MCF10A rereplic 1%, KB-V1 cytotox inactive, HT1080NT lethal 1%, SW480 rereplic 5% and KB-3-1 tox inactive.
`Cc1ccc(NC(=O)c2ccc(NCCCN3CCOCC3)c([N+](=O)[O-])c2)cc1Cl` gave HT1080 IDH1KD tx 18µM*, MCF10A rereplic inconclusive, KB-V1 cytotox 23µM*, HT1080NT lethal 18µM*, SW480 rereplic inconclusive and KB-3-1 tox 8.2µM*.
Screening CCN1/C(=C/c2ccc3cccc(C)c3[n+]2CC)Sc2ccccc21 returned HT1080 IDH1KD tx 3.2µM*, MCF10A rereplic 18%, KB-V1 cytotox inactive, HT1080NT lethal inconclusive, SW480 rereplic 2% and KB-3-1 tox inconclusive.
CC(C)(C)n1nnnc1C(c1ccc(F)cc1)N(Cc1ccc(F)cc1)Cc1ccco1 (stereo unspecified) was read as HT1080 IDH1KD tx -19%, MCF10A rereplic inconclusive, KB-V1 cytotox inconclusive, HT1080NT lethal -19%, SW480 rereplic 22% and KB-3-1 tox inconclusive.
Screening O=C(NC(c1ccc(F)cc1)c1ccc2ccccc2n1)C1CCN(Cc2ccc3ccccc3n2)CC1 (stereo unspecified) returned HT1080 IDH1KD tx 23µM*, KB-V1 cytotox inactive, HT1080NT lethal inconclusive and KB-3-1 tox inconclusive.
CC(=O)Nc1c(Cl)c(Cl)c2c(c1Cl)C(=O)c1cc(Cl)ccc1-2 was read as HT1080 IDH1KD tx 16%, MCF10A rereplic 0%, KB-V1 cytotox 15µM*, HT1080NT lethal 3%, SW480 rereplic -1% and KB-3-1 tox 21µM*.
